Sampled rows, rich in hits. Any-hit rate of the full collection: about 4.6%.
TRHR agonist-1 – qHTS for Small Molecule Agonists and Allosteric Enhancers of Human TRH Receptor: Primary Screen for Agonists; TRHR cells, calcium flux fluo-8, FDSS agonist mode; activation, % at 2 µM; hit rate 0.18% among 360,000; further: 0% is about no effect
Target sequence (P34981 whole entry, looked up): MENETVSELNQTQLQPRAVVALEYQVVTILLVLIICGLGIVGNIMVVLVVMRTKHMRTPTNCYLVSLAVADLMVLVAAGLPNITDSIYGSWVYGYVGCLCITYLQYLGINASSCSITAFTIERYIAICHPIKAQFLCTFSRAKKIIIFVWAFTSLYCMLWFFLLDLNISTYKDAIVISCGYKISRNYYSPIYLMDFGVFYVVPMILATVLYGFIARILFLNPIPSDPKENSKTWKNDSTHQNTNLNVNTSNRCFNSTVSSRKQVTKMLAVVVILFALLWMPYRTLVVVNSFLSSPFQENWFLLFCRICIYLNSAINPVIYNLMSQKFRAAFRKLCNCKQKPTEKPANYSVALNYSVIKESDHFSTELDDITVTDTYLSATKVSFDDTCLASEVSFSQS
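Agonist-mode FDSS calcium read (Ex 480/Em 530, 1 s cycles) in 1536-well TRHR cells with fluo-8 dye, after 10-cycle baseline and 23 nL compound addition; TRH at EC20 (10 nM final) added afterwards for the enhancer phase.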
TRHR enhancer-1 – qHTS for Small Molecule Agonists and Allosteric Enhancers of Human TRH Receptor: Primary Screen for Enhancers; TRHR cells, fluo-8 calcium fluorescence, EC20 TRH enhancement; enhancement, % at 2 µM; Thyrotropin-releasing hormone receptor (Homo sapiens), P34981; hit rate 0.66% among 360,000; in the data active means enhancement above about 30%; further: 0% is about no effect
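TRHR-expressing cells loaded with fluo-8 calcium dye were read kinetically (ex 480/em 530) during compound addition, then stimulated with an EC20 of TRH (10 nM final). Enhancement of the Gq-mediated intracellular calcium response was scored.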
D1 antagonist – Antagonist of Human D 1 Dopamine Receptor: qHTS | HEK293 TREx D1 cells, calcium flux, dopamine EC80; hits give low values | activity change, negative = inhibition, % at 10 µM | AID 504652, 2011 | hit rate 3.2% among 360,000; in the data active means activity change below about -30%; further: on the % scale 0 is the no-effect control and ±100 the full control effect
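Allosteric or orthosteric antagonism assessed as attenuation of the calcium response to EC80 dopamine, added 180 s after compound, in induced HEK293 Trex D1 cells loaded with no-wash calcium dye.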
D1 agonist – Allosteric Agonists of the Human D1 Dopamine Receptor: qHTS. HEK293 T-REx D1 cells, calcium flux, agonist mode. activation, % at 2 µM. hit rate 1% among 360,000; further: 0% is about no effect
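Tetracycline-induced HEK293 TREx D1 cells, force-coupled to calcium signalling, were dye-loaded with a no-wash calcium kit. Compound was pin-added after a 10 s baseline. Fluorescence was read kinetically at 1 cycle/s for 180 s, with calcium rises flagged as agonism.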
D1 potentiator – Potentiators of Human D1 Dopamine Receptor: qHTS; potentiation, % at 10 µM; HEK293 TREx D1 cells, calcium flux, dopamine EC20 potentiation; hit rate 0.036% among 360,000; D(1A) dopamine receptor (Homo sapiens), P21728; AID 504651, 2011; in the data active means potentiation above about 30%; further: 0% is about no effect
TRHR enhancer-2 – qHTS for Small Molecule Agonists and Allosteric Enhancers of Human TRH Receptor: Confirmation Screen for Enhancers; shares compounds with TRHR enhancer-1; TRH receptor cell assay, enhancer confirmation qHTS; activity change, negative = inhibition, % at 46.1 µM; 970 tested, under 10 active; active means well fitted curve in the direction sought with a large enough effect; inconclusive means small, poorly fitted or top-dose-only effect, or another doubt; inactive means no such curve, though single readings can be large; an effect the other way counts as inactive or inconclusive;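 further: compound effect scored on response to added TRH at EC20 of 10 nM; 0% is about no effect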
TRHR agonist-2 – qHTS for Small Molecule Agonists and Allosteric Enhancers of Human TRH Receptor: Confirmation Screen for Agonists. shares compounds with TRHR enhancer-1. TRHR-expressing cells, agonist activation read-out. Potency, µM (doses to about 46.1 µM), for the others: top-dose activation, usual class: activators. hit rate 8% among 970. AID 493078, 2011; active means well fitted curve in the direction sought with a large enough effect; inconclusive means small, poorly fitted or top-dose-only effect, or another doubt; inactive means no such curve, though single readings can be large; an effect the other way counts as inactive or inconclusive; further: potency means the concentration at half of the fitted maximal effect; 0% is about no effect; nearly all actives have a fitted effect of over 75% in size
An asterisk follows results filed as active. Unless noted, no stated cut-off is given here; in the data, active means activation above about 30%; inactive means the rest.

`CCC(C(=O)NC1CCCCC1)n1nc(C)c2sc3ccccc3c2c1=O` (stereo unspecified) gave TRHR agonist-1 0, TRHR enhancer-1 -2, D1 antagonist -17, D1 agonist 1 and D1 potentiator 0.
For O=C(Cc1ccccc1)Nc1ccccc1C(=O)N1CCCCC1 the results were TRHR agonist-1 0, TRHR enhancer-1 -4, D1 antagonist 6, D1 agonist 1 and D1 potentiator -2.
CN(C(=O)CSc1nc2ccc(NC(=O)c3ccc(F)cc3)cc2s1)c1ccccc1 was read as TRHR agonist-1 -1, TRHR enhancer-1 0, D1 antagonist 7, D1 agonist 1 and D1 potentiator -2.
COc1ccc(S(=O)(=O)N(CC(=O)N2CCOCC2)c2ccc(F)cc2)cc1OC was read as TRHR agonist-1 0, TRHR enhancer-1 1, D1 antagonist 1, D1 agonist 3 and D1 potentiator -2.
`O=C(CC1C(=O)N(c2ccccc2)C(=O)N1CCc1cccs1)Nc1ccc(Cl)cc1` (stereo unspecified) gave TRHR agonist-1 0, TRHR enhancer-1 3, D1 antagonist -11, D1 agonist 2 and D1 potentiator 0.
CCOc1ccc(-c2csc3ncn(-c4ccc(OC)cc4)c(=O)c23)cc1 was read as TRHR agonist-1 -2, TRHR enhancer-1 44*, D1 antagonist -5, D1 agonist 5, D1 potentiator -4, TRHR enhancer-2 -3 and TRHR agonist-2 1%.
Screening CCn1c(SCC(=O)NCC2CCCO2)nnc1-c1ccc(S(=O)(=O)N2CCN(C)CC2)cc1 (stereo unspecified) returned TRHR agonist-1 1, TRHR enhancer-1 2, D1 antagonist -16, D1 agonist 5 and D1 potentiator 4.
CCCCc1nc2cc(C(=O)N3CCNC(=O)C3CC(=O)OC)ccc2o1 (stereo unspecified) was read as TRHR agonist-1 0, TRHR enhancer-1 89*, D1 antagonist 17, D1 agonist 0, D1 potentiator -2, TRHR enhancer-2 0 and TRHR agonist-2 -1%.
Cc1ccccc1NC(=S)N(Cc1cccnc1)Cc1ccccc1Cl was read as TRHR agonist-1 -1, TRHR enhancer-1 47*, D1 antagonist 11, D1 agonist 2, D1 potentiator -6, TRHR enhancer-2 inconclusive and TRHR agonist-2 6%.
`O=C(NCc1ccccc1)/C(=C/c1cccc([N+](=O)[O-])c1)NC(=O)c1ccco1` gave TRHR agonist-1 0, TRHR enhancer-1 5, D1 antagonist -6 and D1 agonist 2.
Screening CC(=O)NCCC1CCN(c2nc3nonc3nc2N(C)Cc2ccccc2)CC1 returned TRHR agonist-1 0, TRHR enhancer-1 47*, D1 antagonist 10, D1 agonist 2, D1 potentiator -5, TRHR enhancer-2 -4 and TRHR agonist-2 0%.
Screening O=C(Cn1cncn1)c1ccccc1Br returned TRHR agonist-1 0, TRHR enhancer-1 44*, D1 antagonist 2, D1 agonist 1, D1 potentiator 0, TRHR enhancer-2 -1 and TRHR agonist-2 1%.
`Cc1csc2ncnc(N3CCN(C(=S)Nc4ccc(F)cc4F)CC3)c12` gave TRHR agonist-1 -1, TRHR enhancer-1 1, D1 antagonist -36*, D1 agonist 10 and D1 potentiator -5.
For CCN(CC)C(=O)c1sc2nc(-c3cccs3)cc(-c3ccc(Cl)cc3)c2c1N the results were TRHR agonist-1 28, TRHR enhancer-1 0, D1 antagonist -21, D1 agonist 55*, D1 potentiator 12, TRHR enhancer-2 -2 and TRHR agonist-2 18µM*.
`CCOC(=O)CC1NCCc2c1[nH]c1ccc(OC)cc21` (stereo unspecified) gave TRHR agonist-1 1, TRHR enhancer-1 9, D1 antagonist 4, D1 agonist 4 and D1 potentiator -3.
Screening COc1cccc(C2=NC(C)(C)NC(c3ccccc3O)C2)c1 (stereo unspecified) returned TRHR agonist-1 1, TRHR enhancer-1 42*, D1 antagonist -20, D1 agonist 2, D1 potentiator 4, TRHR enhancer-2 0 and TRHR agonist-2 0%.
For Cc1ccc(Cl)cc1NC(=S)N(CCCN1CCOCC1)Cc1ccco1 the results were TRHR agonist-1 0, TRHR enhancer-1 0, D1 antagonist -52*, D1 agonist 3 and D1 potentiator -12.
Cc1c(Cl)cccc1NC(=O)COCc1cc(-c2ccc3c(c2)OCO3)on1 was read as TRHR agonist-1 1, TRHR enhancer-1 10, D1 antagonist -2, D1 agonist 13 and D1 potentiator 5.
For Cc1cccc(Nc2nc(C#N)nc(NC3CCCC3)n2)c1 the results were TRHR agonist-1 1, TRHR enhancer-1 -2, D1 antagonist -8, D1 agonist 11 and D1 potentiator -4.
Cc1cccc(N2CCN(C(=O)COc3cc4oc(=O)cc(C)c4cc3Cl)CC2)c1C was read as TRHR agonist-1 0, TRHR enhancer-1 70*, D1 antagonist 8, D1 agonist 0, D1 potentiator 10, TRHR enhancer-2 0 and TRHR agonist-2 0%.
Cc1ccc(C(=O)OCc2cc(=O)n3nc(CC(C)C)sc3n2)cc1 was read as TRHR agonist-1 1, TRHR enhancer-1 -2, D1 antagonist -6, D1 agonist 7 and D1 potentiator -3.
Screening Cc1ccc(NC(=O)COC(=O)CCCC2=NS(=O)(=O)c3ccccc3N2)cc1C returned TRHR agonist-1 0, TRHR enhancer-1 11, D1 antagonist -6, D1 agonist 2 and D1 potentiator 8.
For OCCC1CN(Cc2cc3c(cc2Cl)OCO3)CCN1C1CCCC1 (stereo unspecified) the results were TRHR agonist-1 0, TRHR enhancer-1 54*, D1 antagonist -5, D1 agonist 2, D1 potentiator -6, TRHR enhancer-2 0 and TRHR agonist-2 5%.
Screening Oc1ccc(-c2nnc(Nc3cccc(O)c3)c3ccccc23)cc1 returned TRHR agonist-1 0, TRHR enhancer-1 -1, D1 antagonist 4, D1 agonist 2 and D1 potentiator 10.
For COc1ccccc1NC(=O)COC(=O)Cc1cccs1 the results were TRHR agonist-1 -1, TRHR enhancer-1 0, D1 antagonist -18, D1 agonist 1 and D1 potentiator -4.
